# Results published in PubChem BioAssay (NCI).
# Compounds without any hit were thinned out: in the full panel of roughly 79,000, 15% have a hit. Unmarked numbers belong to inactive results. Activity calls are given as the source filed them. Rule as the data show it: active = growth inhibition above about 70%; inactive = the rest.
# Legend:
# [1] = NCI Yeast Anticancer Drug Screen. Data for the rad50 strain (AID 155);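 also: 0% = growth of vehicle-only cultures of the same strain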; settings: S. cerevisiae rad50 strain growth inhibition, active compounds read high
# How it was run: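 Compounds were tested on a yeast strain with an engineered DNA damage repair alteration; the reported value is growth inhibition normalised to vehicle treatment.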
# [2] = NCI Yeast Anticancer Drug Screen. Data for the mec2-1 strain (AID 157); settings: S. cerevisiae mec2-1 strain, active compounds read high
# How it was run: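 Compounds were applied to mec2-1 yeast cells. Their growth was then compared with that of vehicle-treated cultures to give growth inhibition.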
# [3] = NCI Yeast Anticancer Drug Screen. Data for the sgs1 mgt1 strain (AID 161);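 also: 0% = growth of cultures given vehicle only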; settings: S. cerevisiae sgs1 mgt1 strain, active compounds read high
# How it was run: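 Compounds are added to genetically altered yeast, and growth is compared with cultures given vehicle alone to give percent inhibition.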
# [4] = NCI Yeast Anticancer Drug Screen. Data for the cln2 rad14 strain (AID 165);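 also: 0% = growth equal to vehicle treated cultures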; settings: S. cerevisiae cln2 rad14 strain, active compounds read high
# How it was run: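 Strain: cln2 rad14 yeast, altered in cell cycle control and DNA damage repair. Read-out: growth inhibition vs vehicle.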
# [5] = NCI Yeast Anticancer Drug Screen. Data for the bub3 strain (AID 167); settings: S. cerevisiae bub3 mutant strain, active compounds read high
# How it was run: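 Growth of a checkpoint-deficient yeast mutant is measured after compound exposure. Values represent inhibition relative to vehicle.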
# [6] = NCI Yeast Anticancer Drug Screen. Data for the mlh1 rad18 strain (AID 175); settings: S. cerevisiae mlh1 rad18 strain growth inhibition, active compounds read high
# How it was run: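 A repair-deficient yeast strain is exposed to test compound, and growth is scored relative to vehicle-treated controls.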
# [7] = at 5.0 µM (retest, dose inferred, filed as 0.5)
# [8] = at 50.0 µM (retest, dose inferred, filed as 5.0)
SMILES,"growth inhibition [1, 7]","growth inhibition [1, 8]",growth inhibition ([1]; at 50.0 µM),"growth inhibition [2, 7]","growth inhibition [2, 8]",growth inhibition ([2]; at 50.0 µM),"growth inhibition [3, 7]","growth inhibition [3, 8]",growth inhibition ([3]; at 50.0 µM),"growth inhibition [4, 7]","growth inhibition [4, 8]",growth inhibition ([4]; at 50.0 µM),"growth inhibition [5, 7]","growth inhibition [5, 8]",growth inhibition ([5]; at 50.0 µM),"growth inhibition [6, 7]","growth inhibition [6, 8]",growth inhibition ([6]; at 50.0 µM)
O=C1C=Cc2ccccc2C1=O,29%,87% (active),83.6% (active),32%,95% (active),88.8% (active),30%,72% (active),88.2% (active),18%,87% (active),46.3%,36%,97% (active),91.9% (active),31%,96% (active),94.9% (active)
O=[N+]([O-])/C=C/c1ccc(Cl)cc1,79% (active),99% (active),99% (active),59%,100% (active),99.8% (active),54%,100% (active),99.5% (active),19%,99% (active),99% (active),45%,99% (active),99.5% (active),80% (active),99% (active),99.5% (active)
C[AsH](C)CC[AsH](C)C.C[AsH](C)CC[AsH](C)C.C[AsH](C)CC[AsH](C)C.[Ni],79% (active),98% (active),96.9% (active),51%,99% (active),95% (active),93% (active),99% (active),96.7% (active),74% (active),97% (active),93.5% (active),68%,99% (active),96.5% (active),56%,99% (active),96.5% (active)
CN(C)C(=O)OC1C(=O)N(C)c2ccc(Cl)cc2C2(c3ccccc3)N1C2(Cl)Cl (stereo not given),-18%,62%,-23.3%,5%,69%,-14.8%,-12%,77% (active),-22.2%,-11%,64%,-2.85%,3%,74% (active),-33.4%,-4%,70% (active),13.8%
CC(=O)[O-].CC(=O)[O-].O=C(N/N=C/c1cc(Cl)cc(Cl)c1[OH2+])c1ccncc1.[Zn+2],4%,9%,31%,-1%,11%,48.4%,7%,30%,60.8%,0%,-4%,38%,1%,10%,32.6%,2%,11%,70% (active)
[O-][n+]1onc2c1-c1nonc1CC2,21%,9%,-33.5%,-16%,-6%,5.65%,4%,22%,-10.3%,8%,21%,16%,6%,19%,-3.95%,-2%,11%,1.15%
OC1CC([CH2][Hg][I])OC([CH2][Hg][I])C1 (stereo not given),99% (active),98% (active),92.8% (active),100% (active),99% (active),97.3% (active),99% (active),99% (active),96.5% (active),99% (active),99% (active),97.2% (active),99% (active),99% (active),98.5% (active),99% (active),99% (active),86.2% (active)
COC(=O)[C@]1(C)CCC[C@]2(C)[C@H]3CC4OO[C@@]3(CC[C@H]21)[C@H]1O[C@@]41C(C)C,98% (active),99% (active),92.5% (active),99% (active),99% (active),93.4% (active),99% (active),100% (active),93.7% (active),92% (active),99% (active),92.2% (active),98% (active),99% (active),91.8% (active),98% (active),99% (active),92.3% (active)
NC(=O)Nc1ccc([As](Sc2ccccc2C(=O)O)Sc2ccccc2C(=O)O)cc1,-1%,14%,15.9%,-3%,-1%,4.75%,-3%,10%,17.3%,-8%,24%,28.9%,-8%,26%,-7.1%,-4%,8%,20.1%
COc1cccc(C2N(Cc3ccc(N(CCCl)CCCl)cc3C)CCCN2Cc2ccc(N(CCCl)CCCl)cc2C)c1O,7%,94% (active),27.6%,-2%,96% (active),10.2%,-2%,97% (active),64.5%,-5%,82% (active),-12.6%,-6%,89% (active),0.75%,8%,93% (active),40.1%
